# The source made the active and inactive calls.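 The calls were made as follows, unless noted: active = compounds that lower viability of the colon cancer cells in the luminescence readout, with no numeric limit stated; inactive = the rest.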
# Experiments:
# [1] = stimulators of nuclear beta-catenin in C2C12, primary screen, imaging, WNT3A-conditioned medium, mouse C2C12, NPC library (AID 1117326; in the data active = nuclear beta-catenin stimulation mostly above about 4.2%, no sharp cut-off; inactive = mostly below about 10%; also: reference of the scale not given here); conditions: stronger effect = higher value
# [2] = stimulators of insulin release from INS-1E, primary screen, cell-based, 5 mM glucose, NPC library (AID 1117329;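 active = compound raises insulin release from rat beta cells at 5 mM glucose, no numeric limit stated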; also: reference of the scale not given here); conditions: rat INS-1E insulin secretion, at 10 µM, stronger effect = higher value
# [3] = growth inhibition of GSK3B-pretreated HCT116 cells – cell-based, CellTiter-Glo, 0.2 to 20 µM (AID 1117336;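 active = compounds lowering colon cancer cell viability after pretreatment blocking the GSK3B kinase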); conditions: HCT116 viability after GSK3B inhibitor, at 20 µM, stronger effect = higher value
# [4] = inhibition of endothelial tube formation, primary screen, imaging, VEGF stimulated, CD31 staining, tube area, NPC library (AID 1117340;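 active = compound that reduces growth-factor-driven endothelial tube area in a mixed cell culture, no cutoff stated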); conditions: VEGF-stimulated ADSC/ECFC co-culture, at 10 µM, stronger effect = higher value
# [5] = glucagon-like peptide 1 release enhancers, primary assay, NCI-H716 cell line, NPC library (AID 1117341;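 active = compound raises GLP1 secretion from the human gut endocrine cells, with no numeric limit stated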; also: reference of the scale not given here); conditions: NCI-H716 cells, at 10 µM, stronger effect = higher value
# [6] = HCT116 colon cancer cell growth inhibition, primary screen, CellTiter-Glo luminescence, NPC library (AID 1117342;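 active = compounds that lower survival of HCT116 colon cancer cells in the luminescence readout, no numeric limit stated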); conditions: at 20 µM (top of the series)
# [7] = CellTiter-Glo luminescent readout of SW480 viability loss, NPC library primary (AID 1117343); conditions: CellTiter-Glo luminescence; at 20 µM (top of the series)
# [8] = decreased DLD-1 cellular survival, CellTiter-Glo luminescent readout, NPC compound collection, primary HTS (AID 1117346;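 active = compounds that lower survival of DLD-1 colon cancer cells in the luminescence readout, no cutoff given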); conditions: DLD-1 viability, CellTiter-Glo luminescence; at 20 µM (top of the series)
Structure (SMILES),nuclear beta-catenin stimulation ([1]; at 10 µM),"nuclear beta-catenin stimulation ([1]; stimulation, at 2 µM) [%]",insulin secretion stimulation [2],viability decrease [3],tube area decrease [4],GLP1 secretion stimulation [5],inhibition of viability [6],viability decrease (inhibition) [7],viability decrease (inhibition) [8]
c1ccc(CCNc2nc(-c3ccccc3)cs2)cc1,1.5% (inactive),0.6,-1.4% (inactive),38.9% (inactive),34.9% (inactive),-1.7% (inactive),57.7% (active),35.5% (inactive),31.5% (inactive)
COc1ccc2c(c1)CCCC2=O,1.5% (inactive),-0.1,1.3% (inactive),5.2% (inactive),13.5% (inactive),0.1% (inactive),8.5% (inactive),-3.8% (inactive),-12% (inactive)
O=C(NCCc1c[nH]c2ccccc12)c1cccnc1,1% (inactive),1.7,-2.7% (inactive),6.55% (inactive),35.9% (inactive),0.6% (inactive),-5.5% (inactive),71.3% (active),-0.95% (inactive)
CCc1ccc(C(=O)C(C)CN2CCCCC2)cc1 (centres undefined),-0.3% (inactive),-0.1,14.3% (inactive),-4.9% (inactive),-30.1% (inactive),-1.5% (inactive),19.2% (inactive),7.4% (inactive),-0.2% (inactive)
CCCCCC[C@@H](CCC)C(=O)O,-0.3% (inactive),-0.9,0.3% (inactive),1.2% (inactive),-29.5% (inactive),3.5% (inactive),17.7% (inactive),14% (inactive),16.9% (inactive)
CN[C@@H]1[C@@H](O)[C@@H](O[C@@H]2[C@H](O)[C@H](O[C@H]3OC(CN)=CC[C@H]3N)[C@@H](N)C[C@H]2N)OCC1(C)O (some centres undefined),3.9% (inactive),5.2,0.6% (inactive),-9.1% (inactive),0.1% (inactive),2.9% (inactive),-0.03% (inactive),-9.1% (inactive),-8.2% (inactive)
Cc1oc(-c2ccccc2)nc1CCC(=O)c1ccc(CC2SC(=O)NC2=O)cc1 (centres undefined),3.2% (inactive),-0.4,3.5% (inactive),97.3% (active),9.6% (inactive),12.7% (inactive),95.4% (active),120% (active),96.5% (active)
NCCC(=O)[N-][C@@H](Cc1cnc[nH]1)C(=O)O.[Zn],-0.4% (inactive),-0.2,-0.8% (inactive),-1.2% (inactive),9.1% (inactive),1.7% (inactive),-12.4% (inactive),-14.8% (inactive),5.9% (inactive)
NC(=O)NS(=O)(=O)c1ccc(Cl)cc1,1.1% (inactive),16.9,3.4% (inactive),-3.8% (inactive),-14.2% (inactive),-1.2% (inactive),2.5% (inactive),-13.4% (inactive),-2.8% (inactive)
CC(C)CCCC(C)CCCC(C)CCCCC(C)CCCC(C)CCCC(C)C (centres undefined),-1.2% (inactive),-0.8,-1.6% (inactive),-26.9% (inactive),4.8% (inactive),-2.5% (inactive),-10.1% (inactive),22.4% (inactive),-26.5% (inactive)
O=C(O)/C=C\C(=O)O,1.1% (inactive),1.9,2.7% (inactive),-27.8% (inactive),-3.6% (inactive),-3.8% (inactive),4.1% (inactive),33.2% (inactive),-11% (inactive)
CCCCC(CC)CNC(=O)CC(C)OC(=O)CCC(=O)O (centres undefined),-1.8% (inactive),-0.8,4% (inactive),-11.7% (inactive),0.6% (inactive),-1% (inactive),4.5% (inactive),4.5% (inactive),-7.8% (inactive)
CCCCC(CC)COC(=O)/C=C/c1ccc(OC)cc1 (centres undefined),-1.6% (inactive),-0.8,2.6% (inactive),5.9% (inactive),3.3% (inactive),0.8% (inactive),15.9% (inactive),-7.2% (inactive),3.7% (inactive)
O=C1[C@@H]2[C@H]3CC[C@H](C3)[C@@H]2C(=O)N1CCCCN1CCN(c2ncccn2)CC1,10% (inactive),34.2,3.2% (inactive),-0.8% (inactive),0.8% (inactive),1.5% (inactive),45.5% (inactive),12.8% (inactive),1.2% (inactive)
CCCCS(=O)(=O)N[C@@H](Cc1ccc(OCCCCC2CCNCC2)cc1)C(=O)O,1.1% (inactive),-1.6,0.7% (inactive),96.5% (active),-5.9% (inactive),5.3% (inactive),72.5% (active),64.5% (active),50.1% (active)
CC(C)CCOC(=O)c1ccc(N(C)C)cc1,0% (inactive),0.7,0.4% (inactive),-16.7% (inactive),-11.5% (inactive),1.7% (inactive),19.9% (inactive),-6.9% (inactive),10.3% (inactive)

# Source: PubChem BioAssay
